Growth inhibition, inhibition and outcome data for 20 molecules are collected here from PubChem BioAssay.

Unmarked numbers belong to inactive results. For some of these results: Potency and affinity values are given separately. Activity calls are given as the source filed them. Unless noted, the rule behind the calls is not given here.

Experiment [1] is described as follows: antimalarial activity against Dd2 strain (AID 2302;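 active = growth inhibition above 50% at the single 2 µM test dose, taken to imply half-maximal potency below 2 µM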;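 note: 0% = DMSO untreated growth and 100% = chloroquine plus artemisinin killed control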). To be noted: P. falciparum Dd2 in RBCs, LDH growth readout, 72 h; at 2 µM; stronger effect = higher value.
Experiment [2] can be described thus: HepG2 cytotoxicity, primary screen, cytotoxicity control for P. falciparum antimalarial project, cell-based, ATP luminescence (AID 2303;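 active = inhibition above 50%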;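 note: 0% = DMSO wells and 100% = digitonin-killed cells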). The following applies: HepG2 viability, 24-48 h, at 10 µM, stronger effect = higher value.
Experiment [3] deals with L-lactate dehydrogenase (Plasmodium falciparum (isolate CDC / Honduras)) (UniProt Q27743). Kind of experiment: PfLDH activity inhibition – cell lysate, 3D7 strain, counter-screen for P. falciparum growth inhibition project (AID 2304).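 Note: 0% = vehicle and 100% = reference inhibitor.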 The following applies: P. falciparum 3D7 crude extract, LDH APAD/NBT absorbance; at 2 µM; stronger effect = higher value.
Chain of L-lactate dehydrogenase (Plasmodium falciparum (isolate CDC / Honduras)) (Q27743 whole entry, looked up): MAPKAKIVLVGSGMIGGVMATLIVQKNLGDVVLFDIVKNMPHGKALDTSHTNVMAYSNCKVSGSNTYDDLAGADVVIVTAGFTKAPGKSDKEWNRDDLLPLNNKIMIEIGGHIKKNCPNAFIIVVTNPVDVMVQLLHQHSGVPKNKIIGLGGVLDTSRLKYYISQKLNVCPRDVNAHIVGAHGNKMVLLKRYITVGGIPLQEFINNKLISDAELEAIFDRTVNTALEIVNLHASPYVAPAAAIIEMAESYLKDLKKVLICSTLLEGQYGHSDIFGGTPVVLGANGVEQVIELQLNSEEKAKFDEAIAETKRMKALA
Experiment [4] is described as follows: inhibition of 3D7 malaria parasite growth – strain 3D7 (AID 2306).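 Note: 0% = DMSO wells and 100% = chloroquine plus artemisinin control wells.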 To be noted: P. falciparum 3D7 erythrocytic growth, LDH absorbance, 72 h; at 2 µM; stronger effect = higher value.
The target in experiment [5] is Calcium-dependent protein kinase 1 (Plasmodium falciparum (isolate 3D7)) (UniProt P62344). Kind of experiment: PfCDPK1 kinase inhibitors, biochemical, TCAMS library (AID 1159585; cut-off not given, nearly all actives have IC50 up to about 0.98 µM;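 note: inhibitors leave more ATP so luminescence rises with inhibition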). The following applies: recombinant PfCDPK1, Kinase-Glo ATP depletion luminescence. (Kinase-Glo reads ATP consumption through a luciferase reaction.)
Chain of Calcium-dependent protein kinase 1 (Plasmodium falciparum (isolate 3D7)) (P62344 whole entry, looked up): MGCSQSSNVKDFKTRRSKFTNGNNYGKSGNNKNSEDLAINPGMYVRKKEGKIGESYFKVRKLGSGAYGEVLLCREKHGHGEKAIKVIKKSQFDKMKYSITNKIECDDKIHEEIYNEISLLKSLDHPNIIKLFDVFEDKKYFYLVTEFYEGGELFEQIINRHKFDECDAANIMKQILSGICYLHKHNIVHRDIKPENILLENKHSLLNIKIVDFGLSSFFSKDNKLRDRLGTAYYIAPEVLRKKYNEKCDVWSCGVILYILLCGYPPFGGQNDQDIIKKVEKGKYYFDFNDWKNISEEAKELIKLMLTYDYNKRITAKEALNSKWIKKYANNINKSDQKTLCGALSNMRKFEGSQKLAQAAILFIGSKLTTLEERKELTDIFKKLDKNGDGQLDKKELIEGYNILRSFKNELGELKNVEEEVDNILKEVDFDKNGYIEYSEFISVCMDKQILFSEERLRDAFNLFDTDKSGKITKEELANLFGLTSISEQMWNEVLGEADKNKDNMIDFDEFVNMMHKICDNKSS
The target in experiment [6] is Plasmodium falciparum protein kinase 6 (PK6, PF3D7_1337100) (UniProt Q8IDW1). Kind of experiment: PfPK6 kinase inhibitors, biochemical, TCAMS library (AID 1159586). The following applies: recombinant PfPK6, Kinase-Glo ATP depletion luminescence.
Chain of Plasmodium falciparum protein kinase 6 (PK6, PF3D7_1337100) (Q8IDW1 1-305): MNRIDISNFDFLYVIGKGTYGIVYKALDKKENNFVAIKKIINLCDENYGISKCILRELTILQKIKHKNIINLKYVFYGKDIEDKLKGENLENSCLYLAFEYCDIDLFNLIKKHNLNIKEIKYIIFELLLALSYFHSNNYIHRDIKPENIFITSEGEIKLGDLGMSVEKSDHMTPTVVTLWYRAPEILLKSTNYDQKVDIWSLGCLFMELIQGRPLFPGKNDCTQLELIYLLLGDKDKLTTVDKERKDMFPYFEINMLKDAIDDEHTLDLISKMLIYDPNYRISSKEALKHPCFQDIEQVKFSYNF
Experiment [7] deals with Protein kinase 7 (PK7), Plasmodium falciparum 3D7 (PF3D7_0213400) (UniProt Q7YTF7). Kind of experiment: inhibition of Plasmodium PK7 catalytic activity – biochemical, TCAMS antimalarial set, Kinase-Glo luminescence (AID 1159587). To be noted: recombinant PfPK7, Kinase-Glo ATP depletion luminescence.
Chain of Protein kinase 7 (PK7), Plasmodium falciparum 3D7 (PF3D7_0213400) (Q7YTF7 1-343): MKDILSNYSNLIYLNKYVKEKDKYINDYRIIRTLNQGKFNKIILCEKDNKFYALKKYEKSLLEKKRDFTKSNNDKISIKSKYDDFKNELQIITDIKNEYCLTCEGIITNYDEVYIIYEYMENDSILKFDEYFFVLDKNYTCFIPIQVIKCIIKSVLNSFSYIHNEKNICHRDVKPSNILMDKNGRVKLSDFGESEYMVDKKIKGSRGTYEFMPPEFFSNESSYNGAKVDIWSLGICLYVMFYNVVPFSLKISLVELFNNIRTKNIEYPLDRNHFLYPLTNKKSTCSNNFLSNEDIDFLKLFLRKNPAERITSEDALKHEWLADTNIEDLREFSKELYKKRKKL
For experiment [8], the target named is Calcium-dependent protein kinase 4 (Plasmodium falciparum (isolate 3D7)) (UniProt Q8IBS5). The experiment can be described thus: PfCDPK4 kinase inhibitors, biochemical, TCAMS library (AID 1159588; cut-off not given, nearly all actives have IC50 up to about 0.91 µM). To be noted: recombinant PfCDPK4, Kinase-Glo ATP depletion luminescence.
Chain of Calcium-dependent protein kinase 4 (Plasmodium falciparum (isolate 3D7)) (Q8IBS5 whole entry, looked up): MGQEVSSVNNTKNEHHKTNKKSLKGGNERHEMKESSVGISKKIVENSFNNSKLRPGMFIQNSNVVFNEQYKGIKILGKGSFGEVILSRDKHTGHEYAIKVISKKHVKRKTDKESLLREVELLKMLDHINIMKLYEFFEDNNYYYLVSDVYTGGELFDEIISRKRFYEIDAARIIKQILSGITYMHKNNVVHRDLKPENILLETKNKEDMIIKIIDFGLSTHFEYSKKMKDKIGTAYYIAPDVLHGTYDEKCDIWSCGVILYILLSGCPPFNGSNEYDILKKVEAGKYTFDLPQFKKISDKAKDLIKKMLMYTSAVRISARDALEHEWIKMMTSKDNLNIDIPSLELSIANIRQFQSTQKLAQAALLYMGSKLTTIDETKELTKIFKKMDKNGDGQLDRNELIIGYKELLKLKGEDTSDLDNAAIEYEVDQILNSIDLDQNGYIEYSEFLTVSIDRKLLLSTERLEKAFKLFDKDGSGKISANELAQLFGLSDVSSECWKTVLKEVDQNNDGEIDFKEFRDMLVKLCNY

For orientation: inhibition means the relative decrease from the control value, in per cent. Take `CCOC(=O)c1ccc(NC(=O)N[C@@H](Cc2ccccc2)C(=O)NC2CCN(Cc3ccc(O)c(OC)c3)C2)cc1` (stereo not given in full): the growth inhibition is 0% in experiment [1] and 88% (active) in experiment [4]. The values for the inhibition in experiment [2] and in experiment [3] were -1% and -2%, respectively. In addition, the result in experiment [5], in experiment [6], in experiment [7] and in experiment [8] was inactive.
On to `C[C@@H]1CN(c2cnn(C/C=C/c3ccc(NC(=O)c4ccc(Cl)cc4)cc3)c(=O)c2Cl)C[C@H](C)N1`, for which the results for the growth inhibition in experiment [1] and in experiment [4] were 82% (active) and 88% (active), respectively. The inhibition in experiment [2] is 25%; in experiment [3] it was -2%. The result in experiment [5], in experiment [6], in experiment [7] and in experiment [8] was inactive.
As to `O=C(NCCCCN1CCC(c2ccc3c(c2OCc2ccncc2)CCCC3)CC1)c1ccc(NC(=O)c2ccc(Cl)cc2)cc1`, the results for the growth inhibition in experiment [1] and in experiment [4] were 99% (active) and 100% (active), respectively. The results for the inhibition in experiment [2] and in experiment [3] were 62% (active) and -4%, respectively. Also, the outcome in experiment [5], in experiment [6], in experiment [7] and in experiment [8] was inactive.
As to `CCN1CCCC(CNC(=O)/C(=C/C=C/c2cc3cc(Cl)c(Cl)cc3[nH]2)OC)C1` (stereo not given), the growth inhibition was 89% (active) in experiment [1] and 93% (active) in experiment [4]. The inhibition in experiment [2] is 33%; in experiment [3], -1%. Also, the outcome in experiment [5], in experiment [6], in experiment [7] and in experiment [8] was inactive.
`CCN(CC)CCNc1ccnc2[nH]c3ccc(C)cc3c12`: the growth inhibition in experiment [1] was 81% (active); in experiment [4] it was 102% (active). The values for the inhibition in experiment [2] and in experiment [3] were 9% and -3%, respectively. The result in experiment [5], in experiment [6], in experiment [7] and in experiment [8] was inactive.
`Nc1c2c(nc3cc(NC(=O)c4ccc([N+](=O)[O-])cc4)ccc13)CCCC2`: the growth inhibition in experiment [1] was 58% (active); in experiment [4], 100% (active). The inhibition in experiment [2] is 11%; in experiment [3] it was -2%. Also, the result in experiment [5], in experiment [6], in experiment [7] and in experiment [8] was inactive.
`COc1ccc(-c2cccc(NC(=O)c3cccc(Cl)c3)c2)cc1CN1CCCN(C)CC1`: the values for the growth inhibition in experiment [1] and in experiment [4] were 99% (active) and 101% (active), respectively. For the same molecule, the inhibition in experiment [2] is 20%; in experiment [3], 6%. Besides, the outcome in experiment [5], in experiment [6], in experiment [7] and in experiment [8] was inactive.
As to `Cc1ccc(CN2CCC(C(=O)Nc3ccc(-c4cc5ccccc5[nH]4)cc3)CC2)o1`, the growth inhibition is 40% in experiment [1] and 92% (active) in experiment [4]. Moreover, the values for the inhibition in experiment [2] and in experiment [3] were 19% and 3%, respectively. Further, the result in experiment [5], in experiment [6], in experiment [7] and in experiment [8] was inactive.
With `Cc1cc(N[C@@H](CC(C)C)C(=O)Nc2ccccc2)nc(NCCc2ccc(F)cc2)n1`, the figures for the growth inhibition in experiment [1] and in experiment [4] were 94% (active) and 101% (active), respectively. Besides, the inhibition in experiment [2] is 8%; in experiment [3] it was 4%. The result in experiment [5], in experiment [6], in experiment [7] and in experiment [8] was inactive.
As for `Cc1cc(C)c(C)c(S(=O)(=O)N2CCCCC(c3ccc(F)c(F)c3)=N2)c1C`, the results for the growth inhibition in experiment [1] and in experiment [4] were 60% (active) and 86% (active), respectively. The inhibition is 5% in experiment [2] and -3% in experiment [3]. Moreover, the outcome in experiment [5], in experiment [6], in experiment [7] and in experiment [8] was inactive.
Take `CCCN(CCC)C(=O)c1cc(C(=O)N[C@@H](Cc2ccccc2)[C@H](O)CNC(C)(C)c2cccc(C(F)(F)F)c2)cc(N2CCCCS2(=O)=O)c1`: the growth inhibition was 98% (active) in experiment [1] and 99% (active) in experiment [4]. In addition, the inhibition in experiment [2] was 19%; in experiment [3] it was -4%. The outcome in experiment [5], in experiment [6], in experiment [7] and in experiment [8] was inactive.
On to `CCCCNC(=O)c1cc(CNC2CCCCC2)ccc1-c1cccc(CNCc2ccc(-c3ccccc3)cc2)c1`, for which the growth inhibition is 85% (active) in experiment [1] and 100% (active) in experiment [4]. In addition, the inhibition in experiment [2] was 100% (active); in experiment [3], 0%. In addition, the outcome in experiment [5], in experiment [6], in experiment [7] and in experiment [8] was inactive.
For the molecule `N#Cc1cccc(-c2cnc(N)c(-c3nc4ccc(S(N)(=O)=O)cc4[nH]3)c2)c1`, the growth inhibition in experiment [1] is 99% (active); in experiment [4], 100% (active). In addition, the inhibition in experiment [2] was 16%; in experiment [3], -5%. In addition, the outcome in experiment [5], in experiment [6], in experiment [7] and in experiment [8] was inactive.
For the molecule `c1ccc(Cn2nnnc2-c2cccc(Nc3ccnc4cc(-c5nccs5)ccc34)c2)cc1`, the growth inhibition in experiment [1] was 46%; in experiment [4], 87% (active). In addition, the inhibition in experiment [2] was 51% (active); in experiment [3] it was -4%. Besides, the outcome in experiment [5], in experiment [6], in experiment [7] and in experiment [8] was inactive.
For the molecule `Cc1cnc2cc3c(cc2c1N1CCN(C)CC1)NCC3`, the growth inhibition was 69% (active) in experiment [1] and 102% (active) in experiment [4]. The results for the inhibition in experiment [2] and in experiment [3] were 12% and 3%, respectively. Also, the result in experiment [5], in experiment [6], in experiment [7] and in experiment [8] was inactive.
For `Oc1ccccc1Nc1nc(NCc2ccco2)c2ccccc2n1`, the growth inhibition is 71% (active) in experiment [1] and 99% (active) in experiment [4]. For the same molecule, the results for the inhibition in experiment [2] and in experiment [3] were 0% and 3%, respectively. Further, the result in experiment [5], in experiment [6], in experiment [7] and in experiment [8] was inactive.
As to `c1ccc(-n2cncn2)cc1`, the growth inhibition in experiment [1] was 96% (active); in experiment [4], 93% (active). Also, the inhibition in experiment [2] is 0%; in experiment [3], 6%. Moreover, the outcome in experiment [5], in experiment [6], in experiment [7] and in experiment [8] was inactive.
Turning to `Cc1cc(N2CCCC2=O)ccc1-c1ccc(C(=O)N2CCC(Oc3cccc(Cl)c3)CC2)cc1`, the growth inhibition in experiment [1] was 98% (active); in experiment [4], 99% (active). Further, the inhibition in experiment [2] is 34%; in experiment [3] it was -3%. Further, the outcome in experiment [5], in experiment [6], in experiment [7] and in experiment [8] was inactive.
In the case of `O=c1cc(NCCCNCc2cccc(C(F)(F)F)c2Cl)[nH]c2ccccc12`, the growth inhibition is 24% in experiment [1] and 94% (active) in experiment [4]. In addition, the figures for the inhibition in experiment [2] and in experiment [3] were 0% and -2%, respectively. In addition, the outcome in experiment [5], in experiment [6], in experiment [7] and in experiment [8] was inactive.
For the molecule `CCCC(=O)NC(c1ccc(C)cc1)c1ccc2cccnc2c1O` (stereo not given), the growth inhibition in experiment [1] was 45%; in experiment [4] it was 88% (active). The figures for the inhibition in experiment [2] and in experiment [3] were 52% (active) and -4%, respectively. For the same molecule, the result in experiment [5], in experiment [6], in experiment [7] and in experiment [8] was inactive.
